The values below come from PubChem BioAssay (NCATS).

Structures are written as SMILES. Results filed as inconclusive are left out. Active and inactive are the calls of the source. The call rests on the fitted dose curve.

The first assay in a line: Primary qHTS for inhibitors of MERS-S pseudo-typed particle cell entry (AID 1479149). Further: nearly all actives have a fitted effect of over 60% in size. The note with it: MERS-S pseudotyped particle entry, luciferase; series mostly up to 57.1 µM; activity change, negative = inhibition: at the top concentration.
For `CN1[C@@H]2CC[C@H]1CC(NC(=O)n1c(=O)[nH]c3ccccc31)C2` (stereo partly drawn), the compound was classed as inactive.
As for `O=C(O)C(=O)Nc1cccc(-c2nn[nH]n2)c1`, the compound was called inactive.
The same measure, in the same setting: under `c1ccc2[nH]c(-c3cscn3)nc2c1` stands “inactive”; under `CCOc1c(N2CCOCC2)cnn(C)c1=O`, “inactive”; under `COc1cc(NS(=O)(=O)c2ccc(N)cc2)nc(OC)n1`, “inactive”.

A further assay can be described thus: Primary qHTS for Vero E6 cytotoxicity: counterscreen for inhibitors of SARS-S pseudo-typed particle cell entry (AID 1479150). On activity change, negative = cytotoxicity: on the % scale 0 is the no-effect control and ±100 the full control effect. The note with it: cell viability; series mostly up to 57.1 µM; activity change, negative = cytotoxicity: at the top concentration.
As to `CCO[C@@H]1O[C@H](C(COCc2ccccc2)OCc2ccccc2)[C@H](OCc2ccccc2)[C@H]1O` (stereo partly drawn), the compound was classed as inactive.
`CCOC(=O)NNc1nncc2ccccc12`: the “activity change, negative = cytotoxicity” value was -0.249% (inactive).
Still for that read-out and setting: the value for `CN(C)[C@@H]1C(=O)C(C(=O)NCN2CCCC2)=C(O)[C@@]2(O)C(=O)C3=C(O)c4c(O)cccc4[C@@](C)(O)C3C[C@@H]12` (stereo partly drawn) was 2.87% (inactive); that for `CCNC(=O)NCCCOc1cccc(CN2CCCCC2)c1` was 4.9% (inactive).
`CCN(CC)C(=O)C1CN2CCc3cc(OC)c(OC)cc3C2CC1OC(C)=O` (stereo not drawn): the result was inactive.
On to `CC1(C)[C@@H]2CC[C@@]1(C)C(=O)C2`, for which the outcome was inactive.
Regarding `CC(=O)N[C@H]1[C@H]([C@H](O)[C@H](O)CO)OC(C(=O)O)=C[C@@H]1N=C(N)N`, the “activity change, negative = cytotoxicity” value was 1.41% (inactive).
Take `N[C@H]1CN(c2c(F)cc3c(=O)c(C(=O)O)cn(C4C[C@@H]4F)c3c2Cl)CC12CC2` (stereo partly drawn): the result was inactive.
On the same count and under the same terms, the value for `C[C@@H]1CCN(C(=O)[C@H](CCCN=C(N)N)NS(=O)(=O)c2cccc3c2NC[C@H](C)C3)[C@@H](C(=O)O)C1` was “inactive”.
With `Cc1cccc(N(C)C(=S)Oc2ccc3c(c2)C2CCC3C2)c1` (stereo not drawn), the “activity change, negative = cytotoxicity” value is -4.06% (inactive).
Turning to `OC[C@H]1O[C@@H](O[C@@H]2[C@@H](CO)O[C@](O)(CO)[C@H]2O)[C@H](O)[C@@H](O)[C@H]1O`, the compound was called inactive.
With `Nc1ccc(N=Nc2ccccc2)c(N)n1`, the “activity change, negative = cytotoxicity” value was -10.6% (inactive).
In the case of `CC1(C)OC[C@@H](COC(=O)CCc2ccc(OC[C@@H](O)CNCCNC(=O)N3CCOCC3)cc2)O1`, the outcome was inactive.
As to `C[C@@H]1C[C@H]2[C@@H]3CCC4=CC(=O)C=C[C@]4(C)[C@@]3(Cl)[C@@H](O)C[C@]2(C)[C@@]1(OC(=O)c1ccco1)C(=O)CCl`, the result was inactive.
Regarding `C/C(=N/NC(=O)c1ccncc1)C(=O)O`, the “activity change, negative = cytotoxicity” value was 2.69% (inactive).
`CCCCCOc1ccc(C2SC(=O)NC2=O)cc1OCC` (stereo not drawn): the “activity change, negative = cytotoxicity” value was 2.17% (inactive).
Consider `CC1(C)[C@H](C(=O)O)N2C(=O)C[C@H]2S1(=O)=O`, for which the compound was classed as inactive.
The same measure, in the same setting: the value for `N[C@H](C(=O)O)[C@@H](O)c1ccc(O)c(O)c1` was “inactive”; that for `O=C(O)c1ccc(OCCCOc2ccc(C(=O)O)cc2)cc1` was “inactive”.
Consider `C=CCOc1ccccc1OCC(O)CNC(C)C` (stereo not drawn), for which the “activity change, negative = cytotoxicity” value is 2.42% (inactive).
Regarding `CCC1Nc2cc(Cl)c(S(N)(=O)=O)cc2S(=O)(=O)N1` (stereo not drawn), the outcome was inactive.
`CCCc1ncc(C[n+]2ccccc2C)c(N)n1`: the compound was called inactive.
For the compound `COc1ccc2c(c1OC)C(=O)O[C@@H]2[C@H]1c2c(cc3c(c2OC)OCO3)CCN1C`, the result was inactive.
As to `C/C(=C(\CCOP(=O)(O)O)SC(=O)c1ccccc1)N(C=O)Cc1cnc(C)nc1N`, the outcome was “inactive [at 5.34 µM]”.
On to `CN(Cc1ccc(C(C)(C)C)cc1)Cc1cccc2ccccc12`, for which the compound was classed as inactive.
As to `Cc1cc(C(C)(C)C)c(O)c(C)c1CC1=NCCN1`, the compound was classed as inactive.
Consider `O=C1c2ccccc2C(=O)C1c1ccccc1`, for which the compound was called inactive.
With `C[C@]12C=CC(=O)C=C1CC[C@H]1[C@@H]3C[C@@H](O)[C@](O)(C(=O)CO)[C@@]3(C)C[C@H](O)[C@@]12F`, the compound was classed as inactive.
As to `O=C(CCCCCCCCC#CI)Oc1ccccc1`, the “activity change, negative = cytotoxicity” value was -13.4% (inactive).
Consider `O=c1ccc2ccccc2o1`, for which the outcome was inactive.
As to `Cc1ccc(C(=O)Oc2ccc(C(O)CNC(C)(C)C)cc2OC(=O)c2ccc(C)cc2)cc1` (stereo not drawn), the outcome was inactive.
Take `CCCCC1(COC(=O)CCC(=O)O)C(=O)N(c2ccccc2)N(c2ccccc2)C1=O`: the “activity change, negative = cytotoxicity” value was 2.49% (inactive).
As to `C#C[C@]1(O)CC[C@H]2[C@@H]3CCc4cc(OC)ccc4[C@H]3CC[C@@]21C`, the compound was classed as inactive.
Consider `CN1[C@@H]2CC[C@H]1CC(NC(=O)n1c(=O)[nH]c3ccccc31)C2` (stereo partly drawn), for which the result was inactive.
In the case of `O=C(O)C(=O)Nc1cccc(-c2nn[nH]n2)c1`, the “activity change, negative = cytotoxicity” value is -6.55% (inactive).
Same read-out and setting: the value for `c1ccc2[nH]c(-c3cscn3)nc2c1` was -11.3% (inactive).
In the case of `CCOc1c(N2CCOCC2)cnn(C)c1=O`, the call was inactive.
In the case of `COc1cc(NS(=O)(=O)c2ccc(N)cc2)nc(OC)n1`, the “activity change, negative = cytotoxicity” value is -6.1% (inactive).
